Results on 102 compounds are retold here after PubChem BioAssay AID376 (PDSP, 2006).

Among all 2,000 compounds or so, about 250 (12%) were called active. Only a selection was taken, and actives are over-represented in it overall. Values without a mark were called inactive. Rule as the data show it: active = hERG blockade below about -20% or above about 20%; inactive = in between.

This assay deals with Voltage-gated inwardly rectifying potassium channel KCNH2 (Homo sapiens) (UniProt Q12809). Nature of the assay: modulators of KCNH2 ion channel function, cellular (AID 376).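 Also: 0% = buffer alone and 100% = reference blocker.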 Particulars: hERG-expressing cells, channel activity single-concentration screen; concentration not given here.
Voltage-gated inwardly rectifying potassium channel KCNH2 (Homo sapiens), sequence (Q12809 whole entry, looked up): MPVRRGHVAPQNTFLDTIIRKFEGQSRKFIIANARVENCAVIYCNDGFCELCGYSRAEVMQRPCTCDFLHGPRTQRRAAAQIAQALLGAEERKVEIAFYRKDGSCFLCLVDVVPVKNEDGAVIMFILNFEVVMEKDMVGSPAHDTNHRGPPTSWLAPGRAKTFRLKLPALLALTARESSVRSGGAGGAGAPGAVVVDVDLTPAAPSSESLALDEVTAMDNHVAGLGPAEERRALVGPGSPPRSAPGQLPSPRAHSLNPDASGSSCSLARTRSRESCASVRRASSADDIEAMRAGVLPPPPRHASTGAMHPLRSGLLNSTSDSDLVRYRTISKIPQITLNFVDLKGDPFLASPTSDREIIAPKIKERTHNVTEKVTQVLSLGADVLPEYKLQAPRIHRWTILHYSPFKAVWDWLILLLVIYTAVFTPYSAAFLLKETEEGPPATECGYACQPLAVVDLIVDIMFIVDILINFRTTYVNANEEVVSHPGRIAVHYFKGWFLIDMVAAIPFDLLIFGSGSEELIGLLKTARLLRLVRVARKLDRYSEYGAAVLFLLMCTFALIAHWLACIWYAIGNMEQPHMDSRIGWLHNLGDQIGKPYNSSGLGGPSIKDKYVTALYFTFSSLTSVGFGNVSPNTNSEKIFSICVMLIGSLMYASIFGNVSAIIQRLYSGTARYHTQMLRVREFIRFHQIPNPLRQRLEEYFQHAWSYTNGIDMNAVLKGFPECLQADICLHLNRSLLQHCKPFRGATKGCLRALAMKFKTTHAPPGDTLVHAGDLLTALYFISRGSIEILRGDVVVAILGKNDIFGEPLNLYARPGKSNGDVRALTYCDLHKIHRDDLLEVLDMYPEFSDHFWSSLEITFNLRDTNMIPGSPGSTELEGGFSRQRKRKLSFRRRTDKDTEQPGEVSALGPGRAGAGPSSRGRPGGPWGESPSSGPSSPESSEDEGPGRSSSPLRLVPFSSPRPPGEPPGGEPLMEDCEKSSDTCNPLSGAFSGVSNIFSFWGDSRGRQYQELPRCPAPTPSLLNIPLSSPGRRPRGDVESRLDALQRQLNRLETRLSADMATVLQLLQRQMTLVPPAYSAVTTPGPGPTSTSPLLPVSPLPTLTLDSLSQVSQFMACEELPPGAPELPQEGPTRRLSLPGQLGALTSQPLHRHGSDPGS
In the case of `N#CC(=NCCO)C1=C(O)c2ccccc2C1=O`, the hERG blockade was -3.02%. For the compound `O=C(O)C(CCc1ccccc1)N1C(=O)c2ccccc2C1=O` (configuration not stated), the hERG blockade was 0.137%. For `CSc1nnnc2ccccc12`, the hERG blockade is 8.81%. For `O=C(O)CC(=Cc1ccco1)C(=O)O` the value was -9.17%; for `Clc1ccc2c(c1)N(CCCN1CCCC13CCCCC3)c1ccccc1S2`, 4.63%; for `NCCSS(=O)(=O)CCN`, 3.89%. For `CCCn1cnc2c(SCC(=O)O)nc(N)nc21` the value was 4.79%. Regarding `CC(C)C(=O)C(C)(C)CCc1ccccn1`, the hERG blockade was 1.93%. For `c1ccc(SCCc2ccncc2)cc1` the value was 5.61%. Consider `OC(c1cc(-c2ccccc2)nc2c1ccc1ccccc12)C1CCCCN1` (configuration not stated), for which the hERG blockade was 26.8% (active).

On to `CN1CCN(CN2C(=O)C3C4C=CC(C3C2=O)C2C3C(=O)N(CN5CCN(C)CC5)C(=O)C3C42)CC1` (configuration not stated), for which the hERG blockade is 2.12%.

In the case of `S=C(S)NCCN1CCNCC1`, the hERG blockade is 6.35%.

Consider `O=c1c2ccccc2sc2c(CO)ccc(NCCN3CCCCC3)c12`, for which the hERG blockade is 46% (active). Turning to `O=C(O)c1cc(=O)[nH]c(SCc2ccccc2)n1`, the hERG blockade was 0.275%. For `Cc1ccc(NC(=O)c2ccccc2C(=O)O)cc1C` the value was 0.447%; for `Clc1ccc2c(N3CCC(CCC4CCN(c5ncnc6cc(Cl)ccc56)CC4)CC3)ncnc2c1`, -8.41%. For `NC(=O)CC=CCC(N)=O` the value was 1.92%; for `OC(C1=CC(=Cc2ccncc2)c2ccccc21)c1ccncc1` (configuration not stated), 1.87%; for `O=C(NCc1cccs1)OC1CC2CCC1C2` (configuration not stated), -2.2%. Consider `O=C(O)c1c2c(c(O)c3c1CN(C1CCCCC1)CO3)OCN(C1CCCCC1)C2`, for which the hERG blockade is -1.92%.

Take `C[N+]1(C(CO)Cc2c[nH]c3ccccc23)Cc2ccccc2C1` (configuration not stated): the hERG blockade is 1.67%. For `CC(C)(C)NCC(O)c1ccc(O)c(CO)n1` (configuration not stated) the value was -0.947%; for `O=C(O)CC(CC(=O)O)C(=O)O`, 15.6%. For `Nc1nc(Cl)cc(NCCO)n1` the value was -8.52%; for `CC(C)(C)c1c2c(c(C(C)(C)C)c3c1OCN(Cc1ccccc1)C3)OCN(Cc1ccccc1)C2`, 23.8% (active). Consider `Cc1cc(C)nc(SCCc2cccc[n+]2C)n1`, for which the hERG blockade is 71.5% (active). For `CC(=N[O-])C(C)=N[O-].CC(=N[O-])C(C)=N[O-].[CH2-]CCN1CCOCC1.[Co].c1ccncc1` the value was 17.9%; for `O=C(O)CCNCC(=O)O`, 2.22%. On to `CN1CCCCC1CCN1CCCCC1` (configuration not stated), for which the hERG blockade was 1.07%. With `[O-][N+](CCO)(CCO)c1ncnc2nc[nH]c12` the figure was 13%. Turning to `COc1cc(N=Nc2cccc(S(N)(=O)=O)c2)c2ccccc2c1N`, the hERG blockade was 70.8% (active). For `O=C(O)c1nc(-c2ccccc2)[nH]c1C(=O)O` the value was 4.21%; for `Nc1nc(N)c(N=Nc2ccc(C(=O)O)c(O)c2)c(N)n1`, 12.4%; for `Clc1ccc(CSCCc2ccncc2)cc1Cl`, 14.8%. For `O=C(O)c1nn(-c2ccccc2-c2n[nH]c(=O)[nH]c2=O)c(=O)[nH]c1=O` the value was 7.69%; for `CCOc1ccccc1Nc1ccc(N)cc1S(=O)(=O)O`, 0.163%. Consider `O=C(CC1(O)CCCCC1)OC1CCCC1`, for which the hERG blockade is -2.11%. On to `Nc1nc(SCc2ccccc2Cl)cc(C(=O)O)n1`, for which the hERG blockade is -7.45%.

As to `CC1=CC(C)(C)Nc2ccc(CSc3ccccc3)cc21`, the hERG blockade is 0.516%. For `O=C(CCN1CCCCC1)c1csc2ccccc12` the value was 6.4%; for `Cn1cnc([N+](=O)[O-])c1SCC(=O)O`, 2.91%; for `NCCSCC(N)C(=O)O` (configuration not stated), 1.01%. For `O=c1[nH]c2[nH]c(=S)[nH]c(=S)c2[nH]1` the value was 33.1% (active).

As to `C[N+]1(C)CCc2cc(O)c(O)cc2C1Cc1ccc(O)c(O)c1` (configuration not stated), the hERG blockade was -10.5%. With `S=C1SCN(C2CCCCCCCCCCC2)CN1C1CCCCCCCCCCC1` the figure was 0.139%; with `Clc1ccccc1C(Nc1ncccn1)Nc1ncccn1`, 3.73%; with `Cc1ccc2ccccc2c1CSc1nc(N)nc2c1ncn2CC(C)C`, 13.9%. With `Cc1ccc(N=Nc2ccc(N)cc2C)c(S(N)(=O)=O)c1` the figure was 23.9% (active); with `CC1(C)OCC(C2OC(On3nnc4ccc(Cl)cc43)C3OC(C)(C)OC23)O1` (configuration not stated), 12.7%. With `CC1(CCOCc2ccccc2)NC(=O)NC1=O` (configuration not stated), the hERG blockade was -3.15%. For `O=S(=O)(O)c1cc(S(=O)(=O)O)c2c(N=Nc3cccc4ccccc34)c(O)ccc2c1` the value was 14.2%; for `Cc1ccc(S(=O)(=O)N2CCC(C(=O)O)(c3ccccc3)CC2)cc1`, -1.68%; for `N=c1ccn2c(n1)OC1C(OP(=O)(O)O)C(CO)OC12` (configuration not stated), -24.7% (active).

Turning to `O=C(O)c1ccc(SSc2ccc(C(=O)O)cn2)nc1`, the hERG blockade was -6.71%.

As to `CN(C)CN1CSC(=S)N(CN(C)C)C1`, the hERG blockade is -7.7%. Consider `Cc1cc(=O)[nH]c(N=C(N)Nc2ccc(Cl)cc2)n1`, for which the hERG blockade was -17.7%.

Consider `CN1CCN(CCCBr)CC1`, for which the hERG blockade is 25.3% (active).

As to `NN=C1CC(=O)NC(=O)N1`, the hERG blockade is -9.37%. Turning to `Nc1ccc(S(=O)(=[OH+])[NH2+]c2ncccn2)cc1.[Ag+]`, the hERG blockade is 89.5% (active). With `Nc1nc2c(ncn2C2CCC(CO)O2)c(=O)n1C(=O)c1ccccc1` (configuration not stated) the figure was -28.6% (active); with `N=C(N)c1ccc(C=Cc2ccc(C(=N)N)cc2)cc1`, 30.2% (active). With `[Cu+2].[NH-]C(CC(=O)O)C(=O)O.[NH-]C(CC(=O)O)C(=O)O` (configuration not stated) the figure was 16.8%; with `Cc1ncc(CN=Cc2ccc(Cl)cc2)c(N)n1`, 6.55%. On to `COc1cc(C)cc2c(-c3c(O)cc(O)c4c3CC(C)NC4C)cc(-c3cc(-c4c(O)cc(O)c5c4CC(C)NC5C)c4cc(C)cc(OC)c4c3O)c(O)c12` (configuration not stated), for which the hERG blockade was 22.2% (active). With `CC1(c2ccccc2)OC2CC3C4CCC5=CC(=O)C=CC5(C)C4(F)C(O)CC3(C)C2(C(=O)CO)O1` (configuration not stated) the figure was 6.41%; with `CC1OC(O)C(O)C(O)C1O` (configuration not stated), 8.47%. For `NC(N)=NN=Cc1ccc(O)c(C(=O)O)c1` the value was 7.85%. For `CN(C)CCCN=C(N)N` the value was -7.66%. For `CN1CCN(CCCN)CC1`, the hERG blockade is -1.63%.

As to `S=C1NCN2CCN(CC2)CNC(=S)C(=S)NCN2CCN(CC2)CNC1=S`, the hERG blockade was 17.9%.

Consider `COc1ccc(C=NNC(=O)O)cc1`, for which the hERG blockade was -2.22%. With `Nc1nc(N)c2nn(-c3ccc(C(=O)O)cc3)nc2n1` the figure was 14.6%; with `CCn1c2ccccc2c2nnc(NCCCO)nc21`, -5.84%; with `O=C(O)c1cc(-c2ccc3cc4c(cc3c2)OCO4)nc2ccccc12`, 17.2%.

`Nc1ccc(S(=O)(=O)NCCS(=O)(=O)O)cc1`: the hERG blockade is -20.3% (active).

Turning to `CC1(CO)C(O)CCC2(C)C1CCC1CC3CC12CCC3(O)COC(=O)CN` (configuration not stated), the hERG blockade is 14.2%. For `Oc1ccc2ccccc2c1Cc1c(O)ccc2ccccc12` the value was 8.8%.

As for `CN(C)CCC(=O)C1(O)CCC2C3CC=C4CC(O)CCC4(C)C3CCC21C` (configuration not stated), the hERG blockade was 2.46%.

Turning to `OC(COc1cccc2ccccc12)CN1CCOCC1` (configuration not stated), the hERG blockade was 2.26%. For `CC(C)C1=CC23CCC4C(C)(C(=O)O)CCCC4(C)C2CC1C(C(=O)O)C3C(=O)O` (configuration not stated), the hERG blockade is 6.18%. For `CC(=O)Nc1cc(CN2CCCCC2)c(O)c2ncccc12`, the hERG blockade is -2.13%. For `CC12CCC(O)CC1=CCC1C2CCC2(C)C1CCC2N(CCO)CCO` (configuration not stated) the value was -0.272%; for `OCCCNCc1ccncc1`, -7.86%. With `O=[N+]([O-])c1cccc(C=NNc2ccc3ccccc3n2)c1O`, the hERG blockade was 26.8% (active).

Turning to `NNC(=O)CCc1ccc2ccc3ccccc3c2c1`, the hERG blockade is -44.7% (active). Consider `O=C(O)CN(CC(=O)O)c1ccccc1`, for which the hERG blockade is -27.7% (active). Regarding `FC(F)(F)c1nc2nc(Cl)c(Cl)nc2n1CCCN1CCOCC1`, the hERG blockade was -9.32%. For `Cc1ccc(C(N)=Nc2ccccc2)cc1`, the hERG blockade was 8.7%. With `CC(N)(Cc1c[nH]c2ccccc12)C(=O)O` (configuration not stated) the figure was -24.5% (active); with `CC(NC(=O)C1(N)CCCC1)C(=O)O` (configuration not stated), -5.06%.

As to `c1ccc2c(CSCc3cccc4ccccc34)cccc2c1`, the hERG blockade is 13.9%. For `CC1(C)C2CCC1(C)C(OC(=O)C=Cc1ccccc1)C2` (configuration not stated) the value was -7.8%; for `Cc1c2ccccc2c(CSC(=N)N)c2ccccc12`, 103% (active). With `CN(C)CCNS(=O)(=O)N(C)C` the figure was 6.32%; with `O=[N+]([O-])c1ccc(CS(=O)Cc2ccccc2)cc1` (configuration not stated), 8.1%.

Take `Cc1ccc(CSC(N)=Nc2ccccc2)cc1C`: the hERG blockade was 14.3%. Turning to `CC1=CC(=C(c2ccc(O)c(C)c2)c2ccccc2C(=O)O)C=CC1=O`, the hERG blockade was 30.9% (active). With `Cn1c(=O)c2c(nc(NCCNc3nc4c(c(=O)n(C)c(=O)n4C)n3C)n2C)n(C)c1=O` the figure was -7.81%. Regarding `O=C(O)C=C(C(=O)O)C12CCN3CC4=CCOC5CC(=O)NC1C5C4CC32` (configuration not stated), the hERG blockade is 20.4% (active). As to `CC(C)(CN)CN`, the hERG blockade is -12.2%. For `CCN(CC)CCN1c2ccccc2Sc2ccc3ccccc3c21` the value was 28.5% (active). With `Oc1ccc(Cl)cc1Sc1cc(Cl)ccc1O` the figure was 36.8% (active).
